For 108 compounds, INHIBITION results are on record in ChEMBL document CHEMBL4513216, “Probing the Open Global Health Chemical Diversity Library for Multistage-Active Starting Points for Next-Generation Antimalarials” (ACS Infect Dis, 2020).

Each structure is given as a SMILES string. The campaign covered roughly 69,000 compounds. About 8,600 (12%) showed an effect of 50% or more. Shown is part of a subset that was picked to be rich in strong results.

This experiment concerns Plasmodium berghei. Briefly: Screen against P. berghei liver stage (PbLuc), transformed with Luciferase, at 10uM. Format: functional, HepG2. The conditions noted are these: tested at 10 uM.
On to `Cc1nc(NS(=O)(=O)c2ccc(F)c(Br)c2)no1`, for which the INHIBITION is given as 10.6%.

Consider `CCc1cc(=O)[nH]c(SCc2ccccn2)n1`, for which the INHIBITION was -35.5%. The same measure for `CCCN1CCC(NC(=O)c2csc(C)c2-c2ccccc2)CC1`: 81.5%; for `CC(NC(=O)NCC(C)(C)C(N)=O)c1nc(-c2ccccc2)cs1` (stereo not drawn): 28.6%.

As for `CCn1ncc(S(=O)(=O)NC(C)c2cc(OC)ccc2OC)c1C` (stereo not drawn), the INHIBITION amounted to 32.3%. As to `CCN(CC1CN(Cc2c(C)noc2C)CCO1)c1cccnn1` (stereo not drawn), the INHIBITION is listed as 44.9%. With `Cc1cc2n(n1)CC(CNCc1cnn(C)c1)CN2` (stereo not drawn) the figure was 33.7%. With `CCC1(CC)Cc2ccccc2-c2nc(NCCO)[nH]c(=O)c21` the figure was 64%; with `CC(C)N1CCC(c2cccc(C(=O)N(C)C)n2)CC1`, -7.66%; with `COCCCNC(=O)CN1CCSC(c2ccccc2)C1` (stereo not drawn), 3.88%. Take `CNC(=O)[C@@H]1CN(C(=O)C2CCC2)C[C@H]1c1ccnc(N2CCCC2)n1`: the INHIBITION is given as -33.3%. The same measure for `O=c1[nH]nc2c(S(=O)(=O)N3CCCC3)cccn12`: 6.12%; for `COC1C[C@@H]2CN(C(=O)c3cc4cccc(F)c4[nH]3)C[C@@H]2C1` (stereo partly drawn): -14.379%. With `COc1ccc(-c2cnc3n2CCNC32CCN(S(C)(=O)=O)CC2)cc1` the figure was 57.1%; with `Cc1ccccc1CC(=O)N(C)CC1(O)CCCN(c2ccccn2)C1` (stereo not drawn), -10.5%; with `O=C1CCC2(CCCN(c3ncc(F)cn3)CC2)N1CC1CC1` (stereo not drawn), -57.6%. With `Cc1nc(C2CCCN(C(=O)c3cc(Cl)c[nH]3)C2)sc1C` (stereo not drawn) the figure was 40.9%; with `CCN1C[C@@H]2[C@@H](OC)CCN(S(=O)(=O)c3ccccc3)[C@@H]2C1`, 17.6%. With `CCc1n[nH]c(C2CN(C(=O)c3cnc(C)nc3CC)CCO2)n1` (stereo not drawn), the INHIBITION is on record as -49.5%. With `N#Cc1cccnc1OC1CCNCC1` the figure was 5.58%; with `COCCN1CCCC(c2ccnc3c(C(N)=O)cnn23)C1` (stereo not drawn), 37.7%; with `O=C(CSC1=NS(=O)(=O)c2cc(F)ccc2N1)Nc1ccc(Cl)cc1`, 3.52%. With `CCS(=O)(=O)N1CC[C@@H]2[C@H](CC1)N(Cc1cccc(C)n1)CCS2(=O)=O` the figure was 49.7%; with `CN1C(=O)C2(CCN(C(=O)c3ccccc3)CC2)c2cc(F)ccc21`, 39.4%; with `Cc1noc(C)c1-c1cc(CCC2CN(C(=O)CN)CCO2)ncn1` (stereo not drawn), -7.005%. With `CC(C)c1cc(NC(=O)CN2CCC(N3CCCCC3)CC2)on1` the figure was 74.1%; with `COCCNC(=O)[C@H]1C[C@@H]2CCN(c3ncccn3)C[C@H]2O1`, -56.7%; with `COCCNC(=O)NC1(c2ccccc2F)CC1`, 20%.

`CCCS(=O)(=O)NC(C)c1cccc(-n2cccn2)c1` (stereo not drawn): the INHIBITION was 29.3%. The same measure for `CCOc1ccc(Oc2cc(CN)ccn2)cc1`: -5.69%; for `CCc1nccn1C1CCCN(C(=O)Cc2cn3ccsc3n2)C1` (stereo not drawn): -23.9%. With `CCc1c(C)sc2ncnc(N3CCN(C4CCOCC4)CC3)c12` the figure was 4.15%; with `Cc1nc(C)n(Cc2cccc(NC3CCN(C)C3=O)c2)n1` (stereo not drawn), -41.6%. With `CCNC(=O)c1ccc(CNCc2c(C)nn(C)c2N(C)C)cc1` the figure was 58.8%; with `Cc1ccc(NCc2cccc3cn[nH]c23)cc1OC1CCOC1` (stereo not drawn), -16.8%; with `CCc1ccc(C(=O)N2CCCN(Cc3csc(CC)n3)CC2)o1`, -7.25%.

Regarding `O=C(c1ccnc(-n2ccnc2)c1)N1CCCC(n2ccnc2)C1` (stereo not drawn), the INHIBITION is 25.1%. With `Cc1nnc(NCc2cccnc2OCC(F)(F)F)c(C#N)c1C` the figure was -0.18%. With `CCC1=NN2C(=N)C(=Cc3cccn3-c3cccc(Cl)c3)C(=O)N=C2S1` the figure was 73.7%; with `CCC(C)NC(=O)c1ccc(NC(=O)CCCn2cncn2)c(C)c1` (stereo not drawn), 5.64%; with `O=C(Cc1csc(-c2ccco2)n1)N1CCSCC1`, -5.25%.

Turning to `CC(Nc1nc(-c2ccccc2)nc2c1CCNCC2)c1cccnc1` (stereo not drawn), the INHIBITION is listed as 31.4%. As for `O=C(c1ccoc1)N1CCc2ncc(Cn3cccn3)n2CC1`, the INHIBITION was -3.33%. The same measure for `Cc1cc(=O)[nH]c(=O)n1COCCOCc1ccccc1`: 8.41%.

As for `O=C(Nc1nncs1)C1CSCN1C(=O)C1CCCC1` (stereo not drawn), the INHIBITION was 20.5%. As for `CCN(CC)C(=O)[C@@H]1C[C@@H](n2cc(-c3cccc(OC)c3)nn2)CN1`, the INHIBITION is 53.3%. For the compound `Cc1cc(C)n(C2CN(CCC(N)=O)C2)n1`, the INHIBITION is given as -4.96%. With `CN(C)CCn1c2c(ccc1=O)CCN(C(=O)c1ccoc1)CC2`, the INHIBITION was found to be -73.5%. With `CCc1nnc2n1CC(CNCc1nnc(C(C)(C)C)o1)CC2` (stereo not drawn) the figure was 14.9%; with `O=C(NCCCO)c1cc(-c2cc[nH]n2)n2ccccc12`, 15.4%; with `COc1cc(OC)cc(C(=O)NCC(c2cccn2C)N2CCCC2)c1` (stereo not drawn), 28.4%. The same measure for `COCCCC1(CO)CCCN(Cc2nccs2)C1` (stereo not drawn): 75.2%.

In the case of `COc1cc2c(nn1)CCN(Cc1nc(Cc3ccccc3)no1)C2`, the INHIBITION turned out to be -112%. With `CC1CCCN(C(=O)c2ccc(-c3ccco3)o2)C1` (stereo not drawn) the figure was -22.2%; with `CCCc1cc(C(=O)Nc2nc(SC)ns2)n(C)n1`, -106.9%; with `CO[C@H]1CNC[C@@H]1NC(=O)c1cc(C)nc2ccc(C)cc12`, -100%.

`CC(C)c1nnc2n1CC(CNCc1nc3ccccc3s1)CC2` (stereo not drawn): the INHIBITION is 43.3%. With `CN1CCC(NC(=O)NCc2csc(Br)c2)CC1` the figure was 45.9%. With `COCC1CN(Cc2csc(C)n2)Cc2nccn2C1` (stereo not drawn) the figure was 4.61%. On to `O=C(c1ccc(F)cc1)N1CCC2(CC1)CC(N1CCOCC1)C2`, for which the INHIBITION is listed as -24.5%. The same measure for `O=C(Nc1ccccc1-c1cccs1)N1CCOCC1`: -11.6%; for `CC(C)CC(C)NC1CCN(c2cccc(-c3cscn3)c2)CC1` (stereo not drawn): 34.1%. The same measure for `CCS(=O)(=O)NC[C@]12COC[C@H]1CN(CCc1ccccc1)C2`: -58.7%; for `Cn1ccnc1CNC(=O)c1cncc(C2CCNCC2)n1`: 27.6%. With `CCCN1CCC(N2CCC(Cn3cc(CC(C)O)nn3)CC2)CC1` (stereo not drawn) the figure was 25.3%; with `Fc1ccc(CN2C[C@@H](OCc3ccccn3)[C@H]3COC[C@H]32)cc1`, 43.9%. With `Cc1cccc(CN2CCCC3(CCN(CC(=O)N(C)C)C3=O)C2)n1` (stereo not drawn), the INHIBITION is listed as 27.6%. With `CN1CCN(Cc2ccccc2CNC(=O)c2cc(Cl)ccc2F)CC1` the figure was 63.3%; with `Cc1cc(CN(C)Cc2ccccc2N2CCCCC2)n[nH]1`, 20.2%. With `CN1CCO[C@H]2CN(C(=O)c3ccoc3)C[C@H]21`, the INHIBITION was determined as 54.4%. With `O=c1c(S(=O)(=O)N2CCCCC2)cccn1Cc1cccnc1` the figure was -37.1%; with `CC(=O)c1cc(CN2C[C@@H](NS(=O)(=O)N(C)C)[C@H](C(C)C)C2)cs1`, 52.2%; with `CC(C)(C)n1ncc2c1CCCC2NCc1cccc(C(N)=O)c1` (stereo not drawn), -8.4%. On to `Cn1cc(CN2C[C@@H]3COC[C@]3(C(=O)NCc3cccs3)C2)cn1`, for which the INHIBITION is given as 28.3%.

`CN(C)Cc1nc2c(o1)CN(C(=O)NCc1cccc(F)c1)C2`: the INHIBITION was found to be 13.7%.

As for `COCc1nc(CN2CCOC(CNc3cccnn3)C2)cs1` (stereo not drawn), the INHIBITION came out at 14.1%. The same measure for `COCC(=O)NCc1cccc(OCCN(C)C2CCOCC2)c1`: 88.1%. Take `COc1ccc(-c2cc(N)on2)cc1OC`: the INHIBITION is on record as 26.3%. The same measure for `Cc1cc(-n2c(C)cn(CN(C)CC3CC3)c2=O)no1`: -8.9%; for `Cn1c2c(ccc1=O)CC(Nc1ncc(F)cn1)CC2` (stereo not drawn): -89%; for `Cc1cccc(OC2CCN(Cc3ncc[nH]3)CC2)c1`: 53.2%. The same measure for `CCOCC1c2c(ncn2C)CCN1C(=O)c1ccoc1` (stereo not drawn): -3.17%. With `O=C(NCCC1CN(C2CCCC2)CCO1)c1c[nH]c(=O)[nH]c1=O` (stereo not drawn) the figure was 8.08%.

As for `CN(C)S(=O)(=O)N1C[C@@H]2C[C@H](C(=O)NCc3ccccc3)[C@H](C1)O2`, the INHIBITION is 21.5%. As to `COCCN(C/C=C/c1ccccc1)Cc1nccs1`, the INHIBITION is reported as -12.6%. The same measure for `COc1nccc(N2CC[C@H](CO)[C@@H](O)C2)c1C#N`: -9.02%; for `Cc1nc(C(=O)N2C[C@@H]3CN(S(C)(=O)=O)CCO[C@@H]3C2)cs1`: 58.5%. With `O=C(c1cncc(NCC2COc3ccccc3C2)n1)N1CCCCC1` (stereo not drawn), the INHIBITION was 0.348%. The same measure for `Cc1nn(C)c2c(NCc3ccccc3F)nc(C3CC3)nc12`: 75.1%. Regarding `CSc1ncc(CN2C[C@@H]3CC[C@H]2CN(C2CCOCC2)C3)cn1`, the INHIBITION was 9.91%.

Take `O=C(Cc1ccsc1)N1CCC(c2n[nH]c3nccnc23)CC1`: the INHIBITION is -0.902%. Consider `O=C1CC2(CCN(S(=O)(=O)c3cccs3)C2)CN1c1cccc(F)c1` (stereo not drawn), for which the INHIBITION is on record as -20.8%.

Regarding `O=C(NCc1ccccn1)NC1CCCN(c2ncccn2)C1` (stereo not drawn), the INHIBITION is recorded as 23%.

Take `CNC(=O)[C@@H]1COC[C@H]2CN(C(=O)COc3ccccc3)C[C@H]21`: the INHIBITION was found to be 63%.

On to `Cc1nn(C2CCCC2)c2c1C(c1ccc3c(c1)OCO3)SCC(=O)N2` (stereo not drawn), for which the INHIBITION worked out at 61.6%. With `COc1cccc(NC(=O)NCc2cnn(C)c2)c1`, the INHIBITION was 13%.

As to `CCOCC(=O)N1CCC2(CC1)COCCN2CCOC`, the INHIBITION is listed as 12.1%. For the compound `Clc1cncc(NCc2cccc(COC3CCOCC3)c2)n1`, the INHIBITION was -16.8%. With `CN(C)c1cc(CNC(=O)CC2CCCCC2)ccn1` the figure was 4.34%. With `COc1ncccc1CNC(=O)N1CCC(CN2CCOCC2)CC1` the figure was 29.4%; with `CC(C)Nc1nc(N2CCCC2)nc2c1CCN(S(C)(=O)=O)CC2`, 35.2%; with `COCCn1ccnc1C1CCCN(c2ncnc3c2CCC3)C1` (stereo not drawn), 57.5%.

For the compound `COCCN(C)CC(=O)N1C[C@@H]2CC[C@H]1CN(C(=O)c1ccncc1)C2`, the INHIBITION amounted to 8.57%.

On to `COc1ccc(C(=O)COc2coc(CN3CCSCC3)cc2=O)cc1`, for which the INHIBITION is 15.1%.

Regarding `Cc1ccccc1C(=O)N1C[C@@H](O)[C@H](N2CCOCC2)C1`, the INHIBITION was found to be 33.25%. With `Cc1ccc(C(=O)NCC(C)Cn2ccnc2C)c(=O)[nH]1` (stereo not drawn) the figure was 55.5%; with `O[C@H]1CCN(Cc2ccoc2)[C@H]1Cc1cccnc1`, 41.4%.

On to `CCNc1nc2cn(-c3ccc(CC)cc3)c(=O)c-2c[nH]1`, for which the INHIBITION was -14.245%.
